This note sets out measurements from PubChem BioAssay AID1851 (National Center for Advancing Translational Sciences (NCATS), 2009).

Structures are written as SMILES. About 5,100 (32%) of roughly 16,000 compounds were called active. Roughly 25% stayed inconclusive and do not appear here. Some of the results follow. Values without a mark were called inactive. Calls come from the whole dose curve; as a rule, active = well fitted curve in the direction sought with a large enough effect; inconclusive = small, poorly fitted or top-dose-only effect, or effect the other way; inactive = no such curve, though single readings can be large or run the other way.
% is set by controls: 0 for no effect and ±100 for the full control effect.

Chain of Cytochrome P450 3A4 (Homo sapiens) (P08684 whole entry, looked up): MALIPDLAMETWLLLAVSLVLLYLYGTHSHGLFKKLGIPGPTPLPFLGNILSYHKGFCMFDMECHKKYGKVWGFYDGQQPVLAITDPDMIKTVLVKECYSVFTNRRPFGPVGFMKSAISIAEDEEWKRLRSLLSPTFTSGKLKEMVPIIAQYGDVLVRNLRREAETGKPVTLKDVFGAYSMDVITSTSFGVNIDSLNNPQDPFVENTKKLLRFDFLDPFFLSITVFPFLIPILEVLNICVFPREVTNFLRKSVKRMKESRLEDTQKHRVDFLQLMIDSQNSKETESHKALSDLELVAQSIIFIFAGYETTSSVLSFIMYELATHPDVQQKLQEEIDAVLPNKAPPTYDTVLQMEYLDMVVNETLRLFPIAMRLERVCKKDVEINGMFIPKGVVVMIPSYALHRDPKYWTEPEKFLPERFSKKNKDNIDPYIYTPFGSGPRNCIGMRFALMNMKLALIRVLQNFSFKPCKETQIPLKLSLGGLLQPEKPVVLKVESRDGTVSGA

This assay concerns the target Cytochrome P450 3A4 (Homo sapiens) (UniProt P08684). The assay can be described thus: Cytochrome panel assay with activity outcomes. Conditions: recombinant CYP, pro-luciferin dealkylation, luminescence, p450-cyp3a4; series mostly up to 57.1 µM; activity, negative = inhibition: at the top concentration.
`COc1cccc(-c2nc(NCc3cccs3)c3ccccc3n2)c1`: the AC50 is 3.16 µM (active).

Consider `O=C(CSc1c[nH]c2ccccc12)N1CCOCC1`, for which the half-maximal activity concentration (AC50) was 15.8 µM (active).

Take `COc1cc(/C=N\NC(=O)C2C(=O)NCC2c2ccccc2)cc(OC)c1O` (configuration not stated): the “activity, negative = inhibition” value was -12.3%.

Consider `COc1cccc(NC(=O)C2c3cc(OC)c(OC)cc3C(=O)N(C)C2c2cccnc2)c1` (configuration not stated), for which the AC50 was 12.6 µM (active).

As for `CN1CCN(c2ncc3nc(-c4cccc(C#N)c4)c(=O)n(Cc4ccc(F)cc4)c3n2)CC1`, the AC50 was 20 µM (active).

With `CC(=O)NCCNc1nc(-c2ccc3c(c2)OCO3)nc2ccccc12`, the AC50 is 3.98 µM (active).

For the compound `CCCN1C(=O)C(Cc2nc3ccccc3c(=O)n2C)c2ccccc21` (configuration not stated), the AC50 was 7.94 µM (active).

As for `O=S(=O)(Nc1ccc2c(c1)OCCO2)c1cccc2cccnc12`, the AC50 is 15.8 µM (active).

For the compound `CC1(C)CC(=O)C2=C(C1)Nc1cc3c(cc1C2c1ccc(F)cc1)OCO3` (configuration not stated), the half-maximal activity concentration (AC50) was 1 µM (active).

`COc1ccc(C(=O)c2cnc3ccccc3c2-c2ccccc2)cc1`: the concentration at half-maximal activity (AC50) is 12.6 µM (active).

Take `CCCn1c(/C=C/c2ccccc2)nc2ccccc21`: the AC50 is 17.8 µM (active).

Take `Cc1occc1C(=O)NNC(=O)Cc1ccccc1`: the “activity, negative = inhibition” value is -19.8%.

In the case of `O=C(O)CCC(=O)CCC(=O)c1ccccc1`, the “activity, negative = inhibition” value is -7.58%.

Take `N[C@H](C(=O)O)c1ccc(O)c(C(=O)O)c1`: the “activity, negative = inhibition” value was -10.6%.

`O=C(O)C1CCCN1C(=O)OCc1ccccc1` (configuration not stated): the “activity, negative = inhibition” value was -15%.

`COc1ccc(O[C@H]2C=C[C@@H](c3ccccc3)O[C@H]2COC(=O)CC/C(C)=N/O[C@@H]2O[C@H](COC(C)=O)[C@H](OC(C)=O)[C@H](OC(C)=O)[C@H]2OC(C)=O)cc1`: the AC50 is 5.01 µM (active).

Regarding `O=C(Nc1ccc2nc(-c3ccc(Br)o3)[nH]c2c1)c1ccco1`, the AC50 is 14.1 µM (active).

For the compound `Cc1cc(S(=O)(=O)NCCN(C)C)c(C)s1`, the “activity, negative = inhibition” value was -9.29%.

Consider `CCNc1ncc2nc(-c3cc(F)cc(F)c3)c(=O)n(CCC#N)c2n1`, for which the “activity, negative = inhibition” value was -5.56%.

Take `Cc1ccc(C)c(Cn2c(C(=O)OC(C)C)cc3c2ccn3C)c1`: the AC50 is 7.94 µM (active).

For `COc1ccccc1OCc1ccc(C(=O)N(C)C)o1`, the activity, negative = inhibition was 4.32% [at 2.29 µM].

Consider `Cc1ccc(N2CCN(CCC(=O)O)CC2)cc1`, for which the activity, negative = inhibition was -4.63% [at 11.4 µM].

Consider `Cc1cc([C@](C)(N)C(=O)O)ccc1P(=O)(O)O`, for which the “activity, negative = inhibition” value was 0.891%.

As for `CC(C)(C)CNCCO`, the activity, negative = inhibition was -3.67% [at 11.4 µM].

Take `Cc1ccccc1OCC(=O)NC(=S)Nc1ccc(Br)c(C)n1`: the “activity, negative = inhibition” value is -6.09%.

Regarding `O=C(O)c1ccc(C(=O)Nc2cccc3ccccc23)c(C(=O)O)c1`, the activity, negative = inhibition is -18.5% [at 11.4 µM].

For `CCOC(=O)N1CCC(NC(=O)CCC(=O)N2CC(C)Oc3ccc(C)cc32)CC1` (configuration not stated), the AC50 is 8.91 µM (active).

With `Cn1cccc1C(=O)N1CCC2(CC1)CCN(c1ccccn1)CC2`, the “activity, negative = inhibition” value is 27.7%.

As for `CCCCN(C(=O)NC(=O)Nc1ccccc1OCC)S(C)(=O)=O`, the “activity, negative = inhibition” value was -18.4%.

`CN(CCc1ccccn1)c1ccc2c(c1)C(=O)c1ccccc1-2`: the AC50 is 3.16 µM (active).

Regarding `CCN(CC)C(=O)C(=O)N/N=C/c1cccc(Br)c1`, the “activity, negative = inhibition” value was -20.6%.

As for `O=[N+]([O-])c1ccc2c(c1)Cc1cc(N=Cc3ccc4c(c3)OCO4)ccc1-2`, the activity, negative = inhibition is -16.1% [at 11.4 µM].

For the compound `CS(=O)(=O)c1ccc([C@H](O)[C@H](CO)NC(=O)C(Cl)Cl)cc1`, the activity, negative = inhibition is -5.21% [at 25.6 µM].

For the compound `CSc1nc(Oc2ccc(=O)[nH]n2)nc(N(C)C)n1`, the “activity, negative = inhibition” value was -5.03%.

For `C=CC[C@@H]1C=C[C@H](O/N=C(\C)CCN2CCCCc3nc(C)c(C)cc32)[C@H](CO)O1`, the half-maximal activity concentration (AC50) was 3.98 µM (active).

Turning to `CN(C)CCO[C@@H](c1ccc(Cl)cc1)c1ccccn1`, the activity, negative = inhibition is 2.09% [at 25.6 µM].

Take `O=C(CCC(=O)c1cccs1)OCC(=O)N1CCN(C(=O)c2ccco2)CC1`: the activity, negative = inhibition was -6.6% [at 2.29 µM].

For the compound `COc1ccc2[nH]cc(CCNc3ccnc(-c4ccc(N(C)C)cc4)n3)c2c1`, the AC50 was 5.01 µM (active).

As for `CC1(C)C2([N+](=O)[O-])CN3CC1([N+](=O)[O-])CN(C2)C31CCCC1`, the “activity, negative = inhibition” value is 4.06%.

Consider `COc1ccc(NC(=O)CSc2nnc(Cc3cccn3C)n2CCc2ccccc2)c(OC)c1`, for which the AC50 was 2.24 µM (active).

For `O=C(O)C1C2C=CC(C2)C1C(=O)N1CCN(C/C=C/c2ccccc2)CC1` (configuration not stated), the “activity, negative = inhibition” value was -12.1%.

Regarding `O=C(O)CC[C@@H](C(=O)O)N1C(=O)[C@@H]2[C@@H]3CC[C@H](C3)[C@@H]2C1=O`, the “activity, negative = inhibition” value is -4.14% [at 11.4 µM].

In the case of `C/C(=N\NC(N)=O)c1ccc(Cl)cc1`, the activity, negative = inhibition is -0.483% [at 11.4 µM].

For the compound `Cc1cc(C)cc(OCC(=O)Nc2ccc3c4c(cccc24)CC3)c1`, the “activity, negative = inhibition” value is -27%.

For `CCOc1ccc(NC(=O)c2ccc(OC)cc2)cc1`, the “activity, negative = inhibition” value was 24.3%.

In the case of `O=C(O)CSCNC(=O)CC12CC3CC(CC(C3)C1)C2`, the half-maximal activity concentration (AC50) is 0.224 µM (active).

Turning to `CCSc1nc2ccccc2n1C(=O)/C=C\c1ccc(OC)c(OC)c1`, the AC50 was 20 µM (active).

`C=CCn1c(SCc2ccc(C(=O)Nc3ccccc3)cc2)nnc1-c1ccccc1`: the AC50 was 4.47 µM (active).

For the compound `C=CCn1c(SCC(=O)Nc2c(C)n(C)n(-c3ccccc3)c2=O)nc2sc(C)c(-c3ccccc3)c2c1=O`, the AC50 was 2.51 µM (active).

Consider `O=C(Nc1ccc2c(c1)OCCO2)C1CCN(C(=O)c2ccccc2)CC1`, for which the “activity, negative = inhibition” value is 21.8%.

Take `CC(C)=CCC/C(C)=C/CO/N=C1/C[C@@H](O)[C@@H](O)[C@@H]2[C@@H]3C(=O)N(C(C)(C)C)C(=O)[C@H]3CC[C@@H]12`: the activity, negative = inhibition was -26.7% [at 11.4 µM].

As to `O=S(=O)(c1cccc2cnccc12)N1CCNCC1`, the AC50 is 12.6 µM (active).

As to `CCCCCC(=O)O[C@H](CC(=O)O)C[N+](C)(C)C`, the “activity, negative = inhibition” value was -10.6%.

As to `CC(Sc1nc(NCc2ccccc2)nc(N(C)C)n1)C(=O)Nc1ccccc1` (configuration not stated), the activity, negative = inhibition is -9.99% [at 2.29 µM].

As for `N#CC1=C(SCC(N)=O)NC2=C(C(=O)c3ccccc32)C1c1ccc(Cl)cc1` (configuration not stated), the concentration at half-maximal activity (AC50) was 10 µM (active).

For `CCOc1cc(S(=O)(=O)N(Cc2ccccc2)Cc2ccccc2)c(OCC)cc1-n1cnnn1`, the AC50 was 12.6 µM (active).

Turning to `Cc1cccc(CNc2cc(-c3ccc(N(C)C)cc3)ncn2)c1`, the AC50 is 6.31 µM (active).

As a reminder, the AC50 is the concentration at which the activity in the assay is half-maximal.
